Reference: the emibetuzumab library of Makowski et al. (2022)
The other results are listed elsewhere or left out. The hit rate among all sequences tested is not known here.

B1: VH:VL chains; a variant is named by its letters at X, in order (parent)
chain 1: QVQLVQSGAEVKKPGASVKVSCKASGYTFTDYXMHWVRQAPGQGLEWMGXVNPNXXXTTYNQKFEGRVTMTTDTSTSTAYMELRSLRSDDTAVYYCARXNXLDXWGQGTTVTVSS
chain 2: DIQMTQSPSSLSASVGDRVTITCSVSSSVSSIYLHWYQQKPGKAPKLLIYSTSNLASGVPSRFSGSGSGTDFTLTISSLQPEDFATYYCQVYSGYPLTFGGGTKVEIK

Variants of: B1
Test: yeast display scFab, FACS + sequencing
Details: with MET
Method in brief: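 Heavy-chain CDR mutant scFab yeast surface library, enriched by two magnetic rounds on HGFR-Fc-coated Protein A beads and then by FACS. Cells were labelled with 1 nM HGFR-Fc in PBSB with 1% milk and anti-Myc for 3 h at room temperature, and the top 50% antigen-positive cells were gated. Round-3 sorted and input populations were deep sequenced in two replicates. Antigen binding call: positive if a sequence occurred in both antigen-positive samples, negative if it occurred only in input.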

Variant | antigen binding call
STGEDDVY | no binding
DEEEGSAA | no binding
YKARGAWS | binds
YRARGAGS | binds
YRARGAWS | binds
YEEGTDWY | no binding
DREEGDGV | no binding
DEAGTAVA | no binding
VRAGDSLS | no binding
VERGGFGS | no binding
VRRGGSGS | binds
VRGRDYGD | no binding
VKRRDSGD | no binding
VKRGSSGD | binds
VRGRSSGS | binds
VAGRSFGS | no binding
VRGRAAGD | binds
AKGTASGD | no binding
VRTGAVGD | no binding
ARRGGSGS | no binding
VEKEGDAD | no binding
VKEKGDWV | no binding
DARGGDAA | no binding
VAATASWV | no binding

Variant | antigen binding call
SEARSDGS | no binding
VTGTGDAD | no binding
VRAGGSGD | binds
DRGRDAWS | no binding
VRERGAGS | binds
VRERGDAS | no binding
VRGRSAWS | binds
VRERGDGS | no binding
VRTEDDWS | no binding
VRRGGSGD | binds
SREAADWA | no binding
SEARSDWA | no binding
AARADSGY | no binding
VAATAAGA | no binding
DKTKGDWV | no binding
VRRGSAGD | binds
ARRGSAVS | no binding
VTTKSAGD | no binding
VRAGDDGS | no binding
VRRGSAGS | binds
VRAGADGV | no binding
VRAGAAGV | no binding
VRRGSSGD | binds
VRAGAAGS | binds

Variant | antigen binding call
VEGTSSGD | no binding
DKGEGAGV | no binding
STAESDVA | no binding
VRRAADSD | no binding
YRRGGSGD | binds
VRRGSASD | binds
VRRETVSD | no binding
SAGEGDVF | no binding
FKGRGFVV | no binding
FKGRGAAV | binds
VKEGGSAD | no binding
FRGRASAD | binds
DRGRGSAD | binds
VKGRGSAD | binds
FTGRAAAV | no binding
VKAGASAD | no binding
DEGGTSAD | no binding
DTGTSAAF | no binding
STGEADAS | no binding
YAEESDWV | no binding
ATGGAAGD | no binding
VGGTSDGA | no binding
VKGRGVVD | binds
FAGRGSAD | binds

Variant | antigen binding call
VKTKGVVD | no binding
FTGRGSAD | no binding
FKGRGSAD | binds
VAGRGVGD | no binding
FAGRGSSD | no binding
FKGRGAAD | binds
VAGGDDAV | no binding
FAEGAAGD | no binding
VGGTSSLD | no binding
DKRKGVSD chain 1 S88F | no binding
ATGRADGV | no binding
FRGRGSAD | binds
AAGRSDLV chain 1 R67H | no binding
FAGRSDWV chain 1 R67H | no binding
YRTRDSVA | binds
SEGGDAGD | no binding
FRTRDVGF | no binding
SETTDAGD | no binding
FRTRDAGD | binds
YTTRDDSD | no binding
SRTRDAGD | binds
YRTRDSLD | binds
STEASYLS | no binding
VGRATVGS | no binding

Variant | antigen binding call
FTRRSSLF chain 1 V111I | no binding
YRTRDSVD | binds
FRTRDSLD | binds
FTTRDDSD | no binding
FRTRDALD | binds
FRGRDFLD | no binding
SARKGDVA | no binding
VTGTGDVY | no binding
STGGDDGF | no binding
YAGGDDAV | no binding
DTKAADGV | no binding
YRAGSASD | binds
YRAGAASD | binds
DRAGDASD | no binding
YRGKDASD | binds
YREGDASD | no binding
AARADDAA | no binding
SEARSDAA | no binding
YAGEGFGV | no binding
VKAGGDVY | no binding
VTERGSLD | no binding
VRERGAWD | binds
VRERGASD | binds
VKKTGDLY | no binding

Variant | antigen binding call
VRERGSWD | binds
VKAGGSLY | binds
VGGTSSSA | no binding
AGGTSYSV | no binding
SARADSGV | no binding
VTGGDYAV | no binding
DEGTGAVA | no binding
VRERGSLY | binds
VRKGGSVY | no binding
YRARGSWD | binds
YRRGGSWD | binds
SEARSSSD | no binding
YRARSSSD | binds
YRARSSWD | binds
VAREDDLS | no binding
VEGGGDGA | no binding
ATGRADVY | no binding
VEEASSWA | no binding
SGGGNDLA chain 1 R87K | no binding
YRAGSSWD | binds
YRRGDAWD | binds
YRRGASWD | binds
DRAGDSWA | no binding
YAAGSSWD | no binding

Variant | antigen binding call
YRAGDSWD | binds
DRAGDSWD | no binding
DETKGDWD | no binding
YRAKGSWD | binds
YRARGAWD | binds
YRAGGSWF | binds
YEGAASWF | no binding
YRRGDSWD | binds
VTGTGDWV | no binding
VEEEGSVV | no binding
DAKEGDAV | no binding
DTGGGAWD | no binding
FRAGSSWD | binds
YKARGSWD | binds
FREGASWD | no binding
YRRGDSAD | binds
VEAGSDGV | no binding
VEKEGDGV | no binding
DTTGSASF | no binding
YRAGGYGD | binds
YRKENYGD | no binding
YRAGGVGD | binds
VKGRGSAY | binds
YKGRGSAY | binds

Variant | antigen binding call
VAGTGDVF | no binding
YRERTAAV | no binding
YTGKSVAV | no binding
YRGRTAAV | binds
FRGRGFGV | binds
YRGRSAGV | binds
YRGKSAAV | binds
FKGRGFGV | no binding
DTREGAVV | no binding
VAGGDYLV | no binding
DKGGGDVA | no binding
AGEGNSWA | no binding
VAGTGDGA | no binding
YRGRSFAV | no binding
YRRRTAAV | binds
YRGRGFGV | binds
YAGRTAGV | no binding
VRGRDFGV | no binding
DRGRDFGV | no binding
YRGRSFGV | binds
YRGRTAGV | binds
SEARNDGA | no binding
DAGGDAGD | no binding
VTRGADAA | no binding

Variant | antigen binding call
AARADDSV | no binding
YRTRGSLY | binds
YRTRGSGY | binds
YATEDDWV | no binding
VETGNAVY | no binding
SEARSDLY | no binding
FAEGSYAF | no binding
VGAEDDVA | no binding
SGETGDSV | no binding
FRGRGSAA | binds
FRGRSSAA | binds
VTGRGDVA | no binding
YREGGAGV | binds
YREGGSGV | binds
DREEGAGV | no binding
DKEGGSGV | no binding
VEKEGDWY | no binding
SAREGDLA | no binding
